Screening data (PubChem)
TDP1 cell noCPT – qHTS for Inhibitors of human tyrosyl-DNA phosphodiesterase 1 (TDP1): qHTS in cells in absence of CPT; DT40 Tdp1-/- hTDP1 cells, no CPT, ATP luminescence, 48 h; Potency, µM (series often up to 46.2 µM), inactives show at the highest dose activity change, negative = growth inhibition, usual class: inhibitors; 420,000 compounds, 15% hits; also: potency is read from the fitted curve at half-maximal effect; nearly all actives have a fitted effect of over 55% in size
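Seeded 400 DT40-hTDP1 cells/well (vehicle DMSO, no 20 nM CPT); pinned compounds; ≥48 hr at 37 °C; CellTiter-Glo luminescence as viability measure.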
HT1080-NT tox – qHTS for induction of synthetic lethality in tumor cells producing 2HG: qHTS for the HT-1080-NT fibrosarcoma cell line | HT-1080-NT fibrosarcoma viability, CellTiter-Glo ATP luminescence, 48 h | AID 686970, 2013 | Potency, µM (top dose mostly 46.1 µM), without a hit: at the highest dose activity, negative = less viability, usual class: cytotoxic | 360,000 compounds, 1.6% hits;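 also: NT is the 2HG producing partner of a matched IDH1 knockdown line; potency is read from the fitted curve at half-maximal effect; 0% = DMSO-treated cells and -100% = media-only wells without cells; nearly all actives have a fitted effect of over 55% in size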
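A 48-hour cytotoxicity screen used HT-1080-NT cells plated 2 hours before compound delivery. ATP-based CellTiter-Glo luminescence measured viability, normalized to DMSO and no-cell controls.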
DT40 TDP1 CPT – qHTS for Inhibitors of human tyrosyl-DNA phosphodiesterase 1 (TDP1): qHTS in cells in presence of CPT; chicken DT40 Tdp1-/-;hTDP1 cells + 20 nM CPT, ATP luminescence, 48 h; Potency, µM (series often up to 46.2 µM), for inactives: at the top dose activity change, negative = growth inhibition, most hits filed as inhibitors; 420,000 compounds, 12% hits; also: potency is read from the fitted curve at half-maximal effect; nearly all actives have a fitted effect of over 55% in size
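Chicken DT40 Tdp1-/- cells stably complemented with human TDP1 were seeded at 400 cells/well in medium containing 20 nM camptothecin, exposed to pin-transferred compounds, and grown at 37 °C for at least 48 hr. Viability was read as ATP luminescence.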
ELG1 DNA repair – qHTS screen for small molecules that inhibit ELG1-dependent DNA repair in human embryonic kidney (HEK293T) cells expressing luciferase-tagged ELG1; HEK293T ELG1-luciferase reporter, luminescence, 16 h; DNA damage induced by 5-fluorouridine; Potency, µM (titrated, usually from 46.1 µM), for inactives: at the top dose activity change, negative = inhibition, usual class: inhibitors; 330,000 compounds, 2.3% hits; also: potency is read from the fitted curve at half-maximal effect; nearly all actives have a fitted effect of over 55% in size
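Overnight (16 hr) co-exposure of 2,000 cells/well to 5-fluorouridine and compound at 37 °C preceded detection. Luciferase was quantified via ONE-Glo luminescence; loss of signal denotes inhibition.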
IL-1B inflam inh – qHTS for Inhibitors of Inflammasome Signaling: IL-1-beta AlphaLISA Primary Screen | THP-1 LPS/ATP IL-1B secretion, AlphaLISA, 16 h; stronger effect = lower value | 360,000 compounds, 4.7% hits | activity change, % at 57.5 µM; in the data active = activity change below about -50%; inconclusive = mostly about -30% to -49%
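Secreted IL-1B measured by AlphaLISA bead assay after 16 h compound exposure of THP-1 cells; compounds (final up to 57.5 uM) added 1 h before LPS (250 ng/mL) and ATP (1.25 mM) stimulation; lower signal means less secretion.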
HT1080 IDH1KD tx – qHTS for induction of synthetic lethality in tumor cells producing 2HG: qHTS for the HT-1080-IDH1KD cell line; AID 686971, 2013; HT-1080 IDH1 knockdown viability, ATP luminescence, 48 h; Potency, µM (series often up to 46.1 µM), inactives show at the top dose activity, negative = toxicity, hits mostly cytotoxic; 360,000 compounds, 2% hits;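 also: potency is read from the fitted curve at half-maximal effect; 0% = DMSO wells and -100% = cell-free medium wells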
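Knockdown cells (IDH1KD HT-1080) received compounds 2 h after plating at 750 cells/well and were kept 48 h at 37 °C in 5% FBS RPMI. A CellTiter-Glo luminescence read gave % activity for curve fitting.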
* = called active by the depositor; ? = inconclusive; nt = no result given. The list is not random: actives were taken first. Their share in the collection is about 19%. Unless noted, calls follow the shape of the dose curve; as a rule, active = well fitted curve in the direction sought with a large enough effect; inconclusive = small, poorly fitted or top-dose-only effect, or another doubt; inactive = no such curve, though single readings can be large; an effect the other way counts as inactive or inconclusive. Unless noted, % is scaled to controls: 0 for no effect and ±100 for the full control effect.

SMILES | TDP1 cell noCPT | HT1080-NT tox | DT40 TDP1 CPT | ELG1 DNA repair | IL-1B inflam inh | HT1080 IDH1KD tx
Oc1c(Br)cc(-c2ccccc2)cc1Br | -23% | -1% | -10% | nt | -9 | 1%
CC(C)(C)c1nc(NCc2ccc3c(c2)OCO3)c2nnn(Cc3ccccc3Cl)c2n1 | ? | 14% | -16% | -12% | 13 | 16%
O=[N+]([O-])c1cc(F)c(N2CCCC2)cc1N1CCNCC1 | nt | nt | nt | -1% | nt | nt
CCOC(=O)c1ccc(NC(=O)N2C[C@@H]3C[C@@H](C2)c2cccc(=O)n2C3)cc1 | 20% | 3% | 21% | 3% | 20 | 5%
CCc1cc2c(=O)n(C(C)C(=O)OC3CCCCC3)cnc2s1 (configuration not stated) | ? | 2% | ? | ? | 2 | -9%
CC[N+](CC)(CC)CCOC(=O)C(C1CCCC1)C1CCCC1 | 11µM* | nt | ? | nt | nt | nt
O=C1NC(=O)N(c2ccc3c(c2)OCO3)C(=O)/C1=C/c1cccs1 | ? | 4% | ? | -7% | -104* | -13%
O=C(NCCc1ccc(Cl)cc1)c1ccc(Nc2nc3ccccc3n3nnnc23)cc1 | 10µM* | nt | ? | nt | nt | nt
CCOc1cc2c(cc1OCC)-n1cccc1C(c1ccc(OC)cc1)NC2 (configuration not stated) | 18µM* | -18% | ? | ? | -63* | -6%
Cc1nc2ccccc2n1C1CCN(Cc2nnnn2CCc2ccccc2)CC1 | ? | 7% | ? | -20% | ? | 0%
COC(=O)C1=CO[C@@H](OC2OC(CO)C(O)C(O)C2O)[C@@H]2C(CO)=CC[C@H]12 (some centres not stated) | 1% | -1% | -21% | 19% | 23 | 11%
COc1ccc(NC(=O)c2cn(CCC#N)nc2-c2cccc(Br)c2)cc1 | -28% | 2% | -12% | 7% | -14 | -3%
O=C1/C(=C/c2cccc([N+](=O)[O-])c2)N2CCC1CC2 | -37% | -7% | -14% | ? | -68* | -3%
CC12CCC3C(CCC4CC(=O)C(C(O)C(F)(F)F)CC43C)C1CCC2O (configuration not stated) | ? | -9% | ? | nt | 50 | -10%
CCc1cc(=O)oc2cc(OCC(=O)N3C[C@H]4C[C@@H](C3)c3cccc(=O)n3C4)c(Cl)cc12 | 0% | 3% | 12% | ? | -2 | -2%
CCn1ccnc1CN1CCCC(C(=O)c2cccc(C(F)(F)F)c2)C1 (configuration not stated) | 26µM* | -4% | ? | -25% | -28 | 0%
CN(C(=O)Oc1ccc(C(=O)c2ccc(Cl)cc2)cc1)c1ccccc1 | 16µM* | -5% | 23µM* | -10% | -20 | -4%
Cc1ccc(S(=O)(=O)N(C)C[C@@H]2OCc3ccccc3-c3c(n(C)c4ccccc34)C(=O)N([C@H](C)CO)C[C@@H]2C)cc1 | ? | -28% | 23µM* | nt | -28 | ?
COc1cccc(OC)c1CN1CCCC(C(=O)c2cccc(Cl)c2)C1 (configuration not stated) | ? | -19% | 18µM* | -22% | ? | -13%
Cc1ccc(S(=O)(=O)N(C)C[C@H]2Oc3ncc(Br)cc3C(=O)N([C@H](C)CO)C[C@@H]2C)cc1 | 23µM* | -5% | -30% | nt | -5 | -1%
O=c1oc(Cl)c(Cl)c2ccccc12 | 2.9µM* | 14% | 3.3µM* | -18% | -70* | -3%
COC(=O)c1ccccc1-n1c(C)nc2ccccc2c1=O | ? | 7% | -26% | 23% | 3 | 7%
COc1ccc(C(=O)Oc2cccc3cccnc23)cc1S(=O)(=O)N1CCOCC1 | 3.3µM* | -11% | ? | 0% | -2 | ?
COc1cccc2cc(-c3cc(=O)oc4ccc(OC(=O)N(C)C)cc34)oc12 | -1% | 18% | ? | ? | -15 | 7%
COC(=O)C1=C(c2ccc(C(C)=O)cc2)C[C@@H]2CC[C@H]1N2C(=O)NCCOc1ccccc1Cl | ? | 7% | 23µM* | -5% | 0 | 5%
SMILES | TDP1 cell noCPT | HT1080-NT tox | DT40 TDP1 CPT | ELG1 DNA repair | IL-1B inflam inh | HT1080 IDH1KD tx
O=[N+]([O-])c1cccc(CN2CCN(Cc3ccc(Cl)cc3)CC2)c1 | 16µM* | -23% | ? | ? | -21 | -7%
[Hg+][c]1ccccc1 | 0.1µM* | nt | 0.089µM* | nt | nt | nt
Clc1ccccc1CNC1CN2CCC1CC2 (configuration not stated) | -8% | -2% | ? | 11% | -3 | 7%
O=c1c2ccccc2nc(/C=C\c2ccc(F)cc2)n1-c1ccccc1F | ? | nt | 23µM* | nt | nt | nt
CCN(CC)C(=O)c1ccc(NC(=O)CCn2nc(-c3ccc(Cl)cc3)c3ccccc3c2=O)cc1 | 18µM* | nt | ? | nt | nt | nt
CC(C)OP(=O)(Oc1ccc(C(O)C(Cl)(Cl)Cl)cc1)OC(C)C (configuration not stated) | 18µM* | -6% | ? | 18µM* | 8 | -3%
S=c1[nH]nc(-c2ccn[nH]2)n1-c1ccccc1Cl | -4% | 17% | 10% | ? | 10 | 8%
Cc1cc(O)c2c(c1)C(=O)c1cc(O)cc(O)c1C2=O | 21µM* | -30% | 18µM* | nt | -13 | -22%
CC1CCCC(NC(=O)CNC(=S)N2CC3CC(C2)c2cccc(=O)n2C3)C1C (configuration not stated) | 20% | 6% | -4% | -12% | 5 | 14%
COc1cc(C2c3cc4c(cc3CC3COC(=O)C32)OCO4)cc(OC)c1OC (configuration not stated) | 0.0052µM* | 0.37µM* | 0.021µM* | 8% | 46 | 0.23µM*
